Laboratory results taken from PubChem BioAssay (NCI).
The panel holds about 83,000 compounds, 20% with a hit somewhere; the sample as a whole holds those more often.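 48-hour exposure, single concentration, 96-well plates; percent growth endpoint where 0 means no net growth. Active: below 10.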 The source made the active and inactive calls.

Legend:
Assay in all cases: NCI-60 one-dose screen, 48 h (100 = growth as untreated, 0 = no growth, -100 = all killed)
Details in all cases: 10 µM
T-47D breast = system: T-47D breast
BT-549 breast = system: BT-549 breast
MDA-MB-435 melanoma = system: MDA-MB-435 melanoma
SW-620 colon = system: SW-620 colon
MCF7 breast = system: MCF7 breast
HCT-116 colon = system: HCT-116 colon
HCC-2998 colon = system: HCC-2998 colon
KM12 colon = system: KM12 colon

Measured: growth

CC(C)C[C@H](NC(=O)Cn1cccc(CNC(=O)c2ccccc2)c1=O)B(O)O
inactive: BT-549 breast 24.1% | MCF7 breast 30.2%
active: T-47D breast -18.5% | MDA-MB-435 melanoma -54.5% | SW-620 colon 6.53% | HCT-116 colon 2.43% | HCC-2998 colon -34.8% | KM12 colon -12.5%

O=C(Nc1cc([N+](=O)[O-])c2[nH]c(=O)c3ccccc3c2c1)C(F)(F)F
inactive: T-47D breast 105% | BT-549 breast 86.5% | MDA-MB-435 melanoma 102% | SW-620 colon 64.5% | MCF7 breast 82% | HCT-116 colon 56.5% | HCC-2998 colon 89.3% | KM12 colon 87.2%

COc1ccc(C(=O)c2ccccc2CN2C(=O)c3ccccc3C2=O)cc1
inactive: T-47D breast 90.6% | BT-549 breast 112% | MDA-MB-435 melanoma 108% | SW-620 colon 99% | MCF7 breast 102% | HCT-116 colon 101% | HCC-2998 colon 105% | KM12 colon 107%

O=C1/C(=C/c2ccc([N+](=O)[O-])s2)Oc2cc(Cl)ccc21
inactive: T-47D breast 11.2%
active: BT-549 breast -55% | MDA-MB-435 melanoma -25.7% | SW-620 colon -40.9% | MCF7 breast 4.42% | HCT-116 colon -17.8% | HCC-2998 colon 2.91% | KM12 colon -28.4%

COc1ccccc1-n1c(-c2sc(NC(C)=O)nc2C)n[nH]c1=S
inactive: T-47D breast 106% | BT-549 breast 93.8% | MDA-MB-435 melanoma 105% | SW-620 colon 108% | MCF7 breast 97.5% | HCT-116 colon 98.3% | HCC-2998 colon 108% | KM12 colon 108%

c1ccc(CSc2ncccc2-c2nnc(SCCN3CCOCC3)o2)cc1
inactive: T-47D breast 101% | BT-549 breast 112% | MDA-MB-435 melanoma 114% | SW-620 colon 107% | MCF7 breast 94.9% | HCT-116 colon 108% | HCC-2998 colon 116% | KM12 colon 107%

COC(=O)C1(O)NC(=C(C#N)C#N)C(C#N)=C1C(=O)c1ccc(OC)c(OC)c1 (configuration not stated)
inactive: T-47D breast 98.6% | BT-549 breast 89.1% | MDA-MB-435 melanoma 104% | SW-620 colon 97.9% | MCF7 breast 95.4% | HCT-116 colon 90.9% | HCC-2998 colon 117% | KM12 colon 105%

O=C(Nc1ccc(OS(=O)(=O)c2ccccc2)cc1)C1CCCCC1
inactive: T-47D breast 85.4% | BT-549 breast 84% | MDA-MB-435 melanoma 100% | SW-620 colon 102% | MCF7 breast 97% | HCT-116 colon 72.1% | HCC-2998 colon 92.4% | KM12 colon 88.5%

CC(=O)C1CCC2C3CC=C4CC(SC(=N)N)CCC4(C)C3CCC12C (configuration not stated)
active: MDA-MB-435 melanoma 9.68% | SW-620 colon -75.2% | MCF7 breast -2.29% | HCT-116 colon 1.01% | HCC-2998 colon -52.3%
inactive: T-47D breast 40.9% | BT-549 breast 76.4% | KM12 colon 31.8%

Cc1ccc(NC(=S)NNC(=S)Nc2ccc(C)cc2)cc1
active: MDA-MB-435 melanoma -1.34%
inactive: T-47D breast 46.8% | BT-549 breast 71.7% | SW-620 colon 44.3% | MCF7 breast 29.3% | HCT-116 colon 34.5% | HCC-2998 colon 68.9% | KM12 colon 60.5%

Cc1noc(C)c1CSc1ccccc1C(=O)N1CCN(c2cccc(C(F)(F)F)c2)CC1
inactive: T-47D breast 49.2% | BT-549 breast 61% | MDA-MB-435 melanoma 82.6% | SW-620 colon 86.5% | MCF7 breast 79.4% | HCT-116 colon 55.3% | HCC-2998 colon 93.6% | KM12 colon 79.2%

CCCCCCCCCCCCCCCCCC[n+]1ccc2c(C)c3c(c(C)c2c1)c1cc(O)ccc1n3CC
inactive: T-47D breast 23.5% | SW-620 colon 13.3% | MCF7 breast 28.3% | HCC-2998 colon 31.5% | KM12 colon 10.8%
active: BT-549 breast -11% | MDA-MB-435 melanoma -53.4% | HCT-116 colon 7.88%

CCc1ccc(C2=NN(c3ccc(S(C)(=O)=O)cc3)C(=O)CC2)cc1
inactive: T-47D breast 41.4% | BT-549 breast 21.9% | SW-620 colon 12.4% | MCF7 breast 26% | HCT-116 colon 15.7% | HCC-2998 colon 46.6% | KM12 colon 17.3%
active: MDA-MB-435 melanoma -24.3%

COc1ccc(-c2nn(-c3cccc(Cl)c3)cc2C=C(C#N)C#N)cc1
active: BT-549 breast -34.8% | MDA-MB-435 melanoma -68.5% | SW-620 colon -2.25% | MCF7 breast -11.6% | HCT-116 colon -40.9% | HCC-2998 colon 8.75% | KM12 colon 4.48%
inactive: T-47D breast 21.1%

COc1cc(-c2nn(-c3cccc(NC(=O)NCCNC(=O)c4cccc(C(F)(F)F)c4)c3)cc2-c2ccncc2)ccc1Cl
inactive: T-47D breast 52.7% | BT-549 breast 14.2% | SW-620 colon 36.1% | MCF7 breast 12.7% | HCT-116 colon 24.4% | HCC-2998 colon 67.3% | KM12 colon 18.9%
active: MDA-MB-435 melanoma -41.6%

Clc1nc2ccccc2cc1Cn1nnc(Cc2ccccc2)n1
inactive: T-47D breast 26.1% | BT-549 breast 38.9% | MDA-MB-435 melanoma 65.3% | SW-620 colon 86.6% | MCF7 breast 45.8% | HCT-116 colon 35.1% | HCC-2998 colon 81.3% | KM12 colon 66.3%

CC(C)(C)OC(=O)CN1CCc2c(sc3ncnc(N/N=C/c4ccccc4Br)c23)C1
inactive: T-47D breast 47.3% | BT-549 breast 82.9% | MDA-MB-435 melanoma 80.5% | SW-620 colon 60.6% | HCT-116 colon 48.7% | HCC-2998 colon 76.3% | KM12 colon 80%
active: MCF7 breast 3.49%

CC(C)c1ccc(C(C)C(=O)N(CC2=C(C(C)c3ccccn3)c3ccccc3C2)C(C)C)cc1 (configuration not stated)
inactive: T-47D breast 13.3% | BT-549 breast 69.6% | MDA-MB-435 melanoma 44.1% | SW-620 colon 31.3% | MCF7 breast 19.9% | HCT-116 colon 11.1% | HCC-2998 colon 37.3% | KM12 colon 37.5%

CCN(CCCNc1cc2c(c(N)c1S(=O)(=O)O)C(=O)c1ccccc1C2=O)c1ccccc1
inactive: T-47D breast 93.1% | BT-549 breast 89.2% | MDA-MB-435 melanoma 106% | SW-620 colon 113% | MCF7 breast 107% | HCT-116 colon 90% | HCC-2998 colon 108% | KM12 colon 107%

O=C1c2ccccc2C(=O)N1CCCCNc1ccccc1
inactive: T-47D breast 124% | BT-549 breast 61.7% | MDA-MB-435 melanoma 118% | SW-620 colon 105% | MCF7 breast 111% | HCT-116 colon 97.5% | HCC-2998 colon 108% | KM12 colon 67%

CS(=O)(=O)c1nccc(-c2c(-c3cccc(OCc4ccc(F)cc4)c3)nc3sccn23)n1
active: HCC-2998 colon -16.3%
inactive: T-47D breast 71.6% | BT-549 breast 41.7% | MDA-MB-435 melanoma 81.3% | SW-620 colon 48.4% | MCF7 breast 69.5% | HCT-116 colon 46.4% | KM12 colon 38.9%

CCCCC(CC)CN=C(N)NC(N)=NCCCCCCN=C(N)NC(N)=NCC(CC)CCCC (configuration not stated)
active: T-47D breast -54.3% | BT-549 breast -85.2% | MDA-MB-435 melanoma -94% | SW-620 colon -78% | MCF7 breast -75.7% | HCT-116 colon -85.6% | HCC-2998 colon -88.8% | KM12 colon -94.4%

Cc1cc(O)ccc1C1=NN(c2ccc(S(C)(=O)=O)cc2)C(=O)CC1
active: MDA-MB-435 melanoma -8.25%
inactive: T-47D breast 84.8% | BT-549 breast 58.2% | SW-620 colon 46.6% | MCF7 breast 82.8% | HCT-116 colon 52.4% | HCC-2998 colon 78.6% | KM12 colon 47.6%

Cc1ccc(C(=O)C2C(=O)C3CCC2C3)cc1 (configuration not stated)
inactive: T-47D breast 108% | BT-549 breast 105% | MDA-MB-435 melanoma 100% | SW-620 colon 104% | MCF7 breast 97.5% | HCT-116 colon 108% | HCC-2998 colon 106% | KM12 colon 107%

CCn1c(SCc2ccc(C)cc2)nnc1-c1nn(-c2ccc(Cl)cc2Cl)c(-c2ccc(Cl)cc2)c1C
active: T-47D breast -8.15% | BT-549 breast -7.34% | MCF7 breast 4.46% | HCT-116 colon 1.74%
inactive: MDA-MB-435 melanoma 19.7% | SW-620 colon 20.4% | HCC-2998 colon 23.4% | KM12 colon 15.8%

CC(C)(C)OC(=O)CC(S(=O)(=O)c1ccccc1)S(=O)(=O)c1ccccc1
active: SW-620 colon -63.9%
inactive: T-47D breast 67.1% | BT-549 breast 108% | MDA-MB-435 melanoma 100% | MCF7 breast 97% | HCT-116 colon 82.5% | HCC-2998 colon 106% | KM12 colon 99.6%

COc1cc2cc(Oc3ccc(NC(=O)c4ccc(Cl)c(C(F)(F)F)c4)cc3)c(C)nc2cc1OC
inactive: T-47D breast 82.8% | BT-549 breast 20.8% | MDA-MB-435 melanoma 25.7% | SW-620 colon 34.2% | MCF7 breast 24.8% | HCC-2998 colon 41.3% | KM12 colon 19.7%
active: HCT-116 colon 8.43%

CN(C)c1ccc(/C=N/NC(=O)c2cccc3ccccc23)c(Cl)c1
active: MDA-MB-435 melanoma -22.1%
inactive: T-47D breast 25.4% | BT-549 breast 45.3% | SW-620 colon 24.2% | MCF7 breast 15.1% | HCT-116 colon 31% | HCC-2998 colon 61.2% | KM12 colon 22.7%

COc1cc(OC)c2c(=O)c(O)c(-c3ccccc3)oc2c1
inactive: T-47D breast 92.1% | BT-549 breast 85.6% | MDA-MB-435 melanoma 86.9% | SW-620 colon 77.7% | MCF7 breast 70.1% | HCT-116 colon 63.1% | HCC-2998 colon 83.9% | KM12 colon 78.7%
